Reference: PubChem BioAssay (NCI)
This is part of a sample that, as a whole, favours compounds with a hit. Of some 83,000 tested, about 20% had one in any assay.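 Plates (96-well) were seeded with cells, treated with compound at one concentration, and incubated for 48 hours before percent growth was determined.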 Active and inactive are the calls of the source. The calls were made as follows: active = growth percent below 10; inactive = the rest.

Assays:
Assay in all cases: NCI-60 one-dose screen, 48 h (100 = growth as untreated, 0 = no growth, -100 = all killed)
Settings in all cases: 10 µM unless noted
NCI-H226 lung = system: NCI-H226 lung
NCI-H322M lung = system: NCI-H322M lung
HOP-62 NSCLC = system: HOP-62 NSCLC
NCI-H460 lung = system: NCI-H460 lung
HOP-92 NSCLC = system: HOP-92 NSCLC
NCI-H522 lung = system: NCI-H522 lung
A549/ATCC NSCLC = system: A549/ATCC NSCLC
786-0 renal = system: 786-0 renal
COLO 205 colon = system: COLO 205 colon
DU-145 prostate = system: DU-145 prostate
K-562 leukemia = system: K-562 leukemia
MALME-3M melanoma = system: MALME-3M melanoma
MDA-MB-231 breast = system: MDA-MB-231 breast
RXF 393 renal = system: RXF 393 renal
SF-268 CNS = system: SF-268 CNS
SF-295 CNS = system: SF-295 CNS
SF-539 CNS = system: SF-539 CNS
UACC-257 melanoma = system: UACC-257 melanoma
M14 melanoma = system: M14 melanoma
HCT-15 colon = system: HCT-15 colon

Measured: growth

O=C1/C(=C/C2=Cc3ccccc3OC2)SC(=S)N1c1ccc(F)cc1
inactive: NCI-H226 lung 103% | NCI-H322M lung 97.2% | HOP-62 NSCLC 101% | NCI-H460 lung 105% | HOP-92 NSCLC 99.2% | NCI-H522 lung 90.4% | A549/ATCC NSCLC 101% | 786-0 renal 96.3% | COLO 205 colon 107% | DU-145 prostate 104% | K-562 leukemia 91% | MALME-3M melanoma 101% | MDA-MB-231 breast 99% | RXF 393 renal 106% | SF-268 CNS 111% | SF-295 CNS 102% | SF-539 CNS 98.5% | UACC-257 melanoma 108% | M14 melanoma 103% | HCT-15 colon 105%

Cc1cccc(/C=C/c2nn3c(-c4ccco4)nnc3s2)c1
inactive: NCI-H226 lung 96.5% | NCI-H322M lung 94.4% | HOP-62 NSCLC 100% | NCI-H460 lung 102% | HOP-92 NSCLC 119% | NCI-H522 lung 95.2% | A549/ATCC NSCLC 95.3% | 786-0 renal 97.6% | COLO 205 colon 107% | DU-145 prostate 105% | K-562 leukemia 93% | MALME-3M melanoma 96.9% | MDA-MB-231 breast 98.2% | RXF 393 renal 111% | SF-268 CNS 105% | SF-295 CNS 94.5% | SF-539 CNS 94.9% | UACC-257 melanoma 98.3% | M14 melanoma 101% | HCT-15 colon 88.1%

Nc1c(C(=O)Nc2ccc(C(F)(F)F)cc2)sc2nc(-c3cnccn3)cc(-c3cccs3)c12
inactive: NCI-H322M lung 81.8% | HOP-62 NSCLC 68.1% | NCI-H460 lung 69.7% | NCI-H522 lung 88.5% | A549/ATCC NSCLC 77.9% | COLO 205 colon 104% | DU-145 prostate 90.1% | K-562 leukemia 35.5% | MALME-3M melanoma 89% | MDA-MB-231 breast 66.2% | RXF 393 renal 25.5% | SF-268 CNS 78.6% | SF-295 CNS 78.7% | UACC-257 melanoma 95.8% | M14 melanoma 49.4% | HCT-15 colon 78.6%
active: NCI-H226 lung 6.24% | HOP-92 NSCLC -27.4% | 786-0 renal -90.3% | SF-539 CNS -54.1%

O=C(Oc1ccc2ccc(=O)oc2c1)c1ccc(Cl)cc1
inactive: NCI-H226 lung 104% | NCI-H322M lung 99% | HOP-62 NSCLC 108% | NCI-H460 lung 103% | HOP-92 NSCLC 95.2% | NCI-H522 lung 105% | A549/ATCC NSCLC 94.2% | 786-0 renal 100% | COLO 205 colon 114% | DU-145 prostate 108% | K-562 leukemia 115% | MALME-3M melanoma 102% | MDA-MB-231 breast 103% | RXF 393 renal 116% | SF-268 CNS 106% | SF-295 CNS 101% | SF-539 CNS 101% | UACC-257 melanoma 106% | M14 melanoma 107% | HCT-15 colon 97.9%

COc1ccc(N/N=C/c2c(-c3ccc(S(C)(=O)=O)cc3)nc3ccccn23)cc1
active: NCI-H522 lung 3.48% | K-562 leukemia 8.66% | SF-295 CNS 6.91%
inactive: NCI-H226 lung 71% | NCI-H322M lung 50% | HOP-62 NSCLC 57.4% | NCI-H460 lung 21.8% | HOP-92 NSCLC 23% | A549/ATCC NSCLC 36.9% | 786-0 renal 48% | COLO 205 colon 55.1% | DU-145 prostate 40.1% | MALME-3M melanoma 75.1% | MDA-MB-231 breast 38.7% | RXF 393 renal 79.3% | SF-268 CNS 55.7% | SF-539 CNS 55.4% | UACC-257 melanoma 70.6% | M14 melanoma 18.4% | HCT-15 colon 19.3%

O=C(N/N=C/c1ccc(Br)s1)c1[nH]c2ccc(Br)cc2c1-c1ccccc1
inactive: NCI-H226 lung 52.6% | NCI-H322M lung 48.2% | HOP-62 NSCLC 46.5% | HOP-92 NSCLC 46.6% | A549/ATCC NSCLC 28.8% | 786-0 renal 11.5% | DU-145 prostate 18.6% | MALME-3M melanoma 55.1% | RXF 393 renal 60% | SF-268 CNS 37.2% | SF-295 CNS 14.8% | UACC-257 melanoma 57.2% | HCT-15 colon 12.4%
active: NCI-H460 lung 3.52% | NCI-H522 lung -38.5% | COLO 205 colon -44.3% | K-562 leukemia 7.72% | MDA-MB-231 breast 4.67% | SF-539 CNS 0.701% | M14 melanoma 2.05%

CCN1C(=S)N(c2ccccc2)C2NC(=O)N(/N=C/C=C/c3ccccc3OC)C21 (stereo not given)
inactive: NCI-H226 lung 98.9% | NCI-H322M lung 94.9% | HOP-62 NSCLC 80.6% | NCI-H460 lung 89.2% | HOP-92 NSCLC 72.3% | NCI-H522 lung 89% | A549/ATCC NSCLC 87.9% | 786-0 renal 96.1% | COLO 205 colon 122% | DU-145 prostate 101% | K-562 leukemia 59.2% | MALME-3M melanoma 87.2% | MDA-MB-231 breast 71.9% | RXF 393 renal 92.4% | SF-268 CNS 93.9% | SF-295 CNS 87.9% | SF-539 CNS 86.3% | UACC-257 melanoma 102% | M14 melanoma 92.6% | HCT-15 colon 67.6%

CC(C)(C)Nc1nc2c(OCCc3ccccc3)cccn2c1-c1ccccc1Cl
active: NCI-H226 lung -0.3% | NCI-H322M lung 8.57% | HOP-62 NSCLC -22.1% | NCI-H460 lung 0.335% | HOP-92 NSCLC -74.8% | NCI-H522 lung -13.4% | 786-0 renal 6.01% | COLO 205 colon -76.6% | K-562 leukemia 0.922% | MALME-3M melanoma -32% | MDA-MB-231 breast -32.6% | RXF 393 renal -43.6% | SF-295 CNS -56.8% | SF-539 CNS -74.7% | UACC-257 melanoma 1.9% | M14 melanoma 0.193% | HCT-15 colon -72.1%
inactive: A549/ATCC NSCLC 11.6% | DU-145 prostate 21.1% | SF-268 CNS 22.9%
